Measurements: PubChem BioAssay (NCI)
Compounds without any hit were thinned out: in the full panel of roughly 79,000, 15% have a hit. Cut-off read from the data, not from the text of the source: active = growth inhibition above about 70%; inactive = the rest.

Key:
[1] = NCI Yeast Anticancer Drug Screen. Data for the rad50 strain (AID 155);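 note: 0% = growth of vehicle-only cultures of the same strain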; details: S. cerevisiae rad50 strain growth inhibition; at 50.0 µM; hits give high values
Summary of the method: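 Readout: growth inhibition relative to vehicle-treated cultures. Compound exposure was carried out in a genetically defined yeast strain deficient in DNA damage repair.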

[2] = NCI Yeast Anticancer Drug Screen. Data for the mec2-1 strain (AID 157); details: S. cerevisiae mec2-1 strain, at 50.0 µM, hits give high values
Summary of the method: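 Yeast mec2-1 mutant treated with compound. Readout: growth inhibition vs vehicle controls.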

[3] = NCI Yeast Anticancer Drug Screen. Data for the sgs1 mgt1 strain (AID 161);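 note: 0% = growth of cultures given vehicle only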; details: S. cerevisiae sgs1 mgt1 strain, at 50.0 µM, hits give high values
Summary of the method: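 Inhibition of yeast growth, normalised to vehicle-treated controls, is reported for a strain bearing genetic alterations in DNA damage repair.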

[4] = NCI Yeast Anticancer Drug Screen. Data for the cln2 rad14 strain (AID 165);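 note: 0% = growth equal to vehicle treated cultures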; details: S. cerevisiae cln2 rad14 strain, at 50.0 µM, hits give high values
Summary of the method: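 cln2 rad14 yeast strain; compound exposure; growth inhibition read vs vehicle controls.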

[5] = NCI Yeast Anticancer Drug Screen. Data for the bub3 strain (AID 167); details: S. cerevisiae bub3 mutant strain, at 50.0 µM, hits give high values
Summary of the method: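 Readout: yeast growth inhibition, expressed relative to vehicle-only wells. The test organism is a mutant strain from a panel with lesions in DNA repair or checkpoint genes.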

[6] = NCI Yeast Anticancer Drug Screen. Data for the mlh1 rad18 strain (AID 175); details: S. cerevisiae mlh1 rad18 strain growth inhibition; at 50.0 µM; hits give high values
Summary of the method: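 Yeast w/ defined DNA-repair lesions; compound exposure; growth vs vehicle controls → % inhibition.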

Measured: growth inhibition

CC1CCC(=O)N1c1ccc(N)cc1 (stereo not drawn)
inactive: [1] -19% | [2] -15.5% | [3] -15.2% | [4] 11.2% | [5] -23.3% | [6] 10.1%

O=C1Nc2cccc3cc(NCC(O)CCl)cc1c23 (stereo not drawn)
inactive: [1] 31.3% | [2] 8.5% | [3] 11.4% | [4] 17.9% | [5] 3.05% | [6] -23.9%

Cc1[nH]c(=O)[nH]c(=O)c1/C=C/C(=O)NC(CO)CS(C)=O (stereo not drawn)
inactive: [1] -1.5% | [2] -7.15% | [3] 0.75% | [4] 6.1% | [5] 0.75% | [6] 7.05%

COC(=O)C(CCCCNC(=O)OCc1ccccc1)NC(=O)c1ccc(N(C)C=O)cc1 (stereo not drawn)
inactive: [1] 14.6% | [2] 19.7% | [3] -1.7% | [4] 26.6% | [5] 3.45% | [6] 14.8%

CC(C)CN(CC#N)CC(C)C
inactive: [1] -31.8% | [2] -26.9% | [3] -34.5% | [4] 15.1% | [5] -49.1% | [6] -50%

c1ccc(N=C(C(=Nc2ccccc2)c2ccccc2)c2ccccc2)cc1
inactive: [1] 4.7% | [2] 13.6% | [3] 3.65% | [4] -67.8% | [5] 4.65% | [6] -9.05%

C=CCOc1c(C)cc(C)cc1C
inactive: [1] 5.3% | [2] -17.4% | [3] -5.95% | [4] -16.3% | [5] -14.8% | [6] -6.85%

O=C(CC(=O)Nc1ccccc1)NNC(c1cc(N=Nc2ccc(Br)cc2)ccc1O)P(O)O (stereo not drawn)
inactive: [1] -4.65% | [2] 6.25% | [3] -10.4% | [4] -3.2% | [5] -14% | [6] -38%

Cn1c2ccccc2c2c3ccc[n+](C)c3ccc21
inactive: [1] 8% | [2] -2.9% | [3] 8.7% | [4] -57.5% | [5] -0.1% | [6] 2.1%

COc1ccc(C(C)=O)c(OC(C)=O)c1OC(C)=O
inactive: [1] 4.05% | [2] 0.95% | [3] 6.25% | [4] 10% | [5] 5.8% | [6] 17.2%

COc1ccc(CCO)cc1
inactive: [1] 0.55% | [2] -36% | [3] -15.9% | [4] -10.2% | [5] -31.1% | [6] -33.2%

CC(=O)CC1(O)C(=O)C(C(C)(C)C)=CC2(C(C)(C)C)OC12 (stereo not drawn)
inactive: [1] 2.25% | [2] -13.1% | [3] -3.45% | [4] -10.1% | [5] 6.25% | [6] 0.25%

CN(C)C(=S)N(C)C
inactive: [1] -37.1% | [2] -33% | [3] -17.4% | [4] 0.45% | [5] -23.2% | [6] -23.7%

CC12CCC3c4ccc(O)cc4CCC3C1CC(OC1OC(C(=O)O)C(O)C(O)C1O)C2O (stereo not drawn)
inactive: [1] 31.6% | [2] 5.9% | [3] 13.5% | [4] 2.4% | [5] 2.4% | [6] 22.2%

COc1ccc(-c2cn3c([nH]c(=O)c4cc(Br)ccc43)c2C#N)cc1
inactive: [1] 5.55% | [2] -5.3% | [3] -3.7% | [4] -5.25% | [5] 2.2% | [6] 16.1%

CC(C)(C)[Si](C)(C)OCC1OC(n2cnc3c(N)ncnc32)C(O)C1O (stereo not drawn)
inactive: [1] -12.4% | [2] -15.2% | [3] 4.85% | [4] -0.2% | [5] 3.5% | [6] -2.35%

CCC/C(=N/NC(N)=O)c1ccco1
inactive: [1] -2.85% | [2] -1.55% | [3] -8.15% | [4] -2.25% | [5] -1.7% | [6] -0.3%

Cc1ccc2c(c1)[nH]c(=S)n2C=C1C(=O)CC(C)(C)CC1=O
inactive: [1] -40% | [2] -63.3% | [3] -33.8% | [4] 9.05% | [5] -21.6% | [6] -9.25%

CC(=O)NS(=O)(=O)c1ccc(N=C=S)cc1
inactive: [1] -7.25% | [2] 1.85% | [3] -12.8% | [4] -19.4% | [5] -2.9% | [6] -1.05%

CN=C/C(C(C)=O)=C(\C)O
inactive: [1] 4.1% | [2] -0.05% | [3] -4.85% | [4] 3.6% | [5] 8.5% | [6] 0.65%

Nc1cc(=O)n(-c2ccccc2)[nH]1
inactive: [1] -2.05% | [2] -10.6% | [3] -6.8% | [4] -19.9% | [5] -27.9% | [6] 22%

COc1ccc(C2c3cc4c(cc3OC(C)(OC)C2C)OCO4)cc1 (stereo not drawn)
inactive: [1] -33.5% | [2] -6.8% | [3] -3.25% | [4] -14.8% | [5] 19.8% | [6] 14.7%

C/C=C/C(=O)OCCOc1ccccc1-c1ccccc1
inactive: [1] 15.5% | [2] 16.3% | [3] 4.35% | [4] -16.3% | [5] 25.2% | [6] 20.1%

COC(CN(C)C(=S)Nc1cccc2ccccc12)OC
inactive: [1] -31.9% | [2] -74% | [3] -23.6% | [4] -11.7% | [5] -6.2% | [6] -30.9%

OC1COC(O)(CNCCc2c[nH]c3ccc(OCc4ccccc4)cc23)C(O)C1O (stereo not drawn)
inactive: [1] -25.5% | [2] 7.25% | [3] -18.2% | [4] -49.7% | [5] -20.7% | [6] 19.1%

O=C(O)/C(=C\c1ccncc1)c1cccc2ccccc12
inactive: [1] 0.85% | [2] -12% | [3] -37.4% | [4] -24.9% | [5] -32% | [6] -9.65%

COC(=O)c1nc(N)nc(C(=O)OC)c1C(=O)c1ccncc1
inactive: [1] -12.2% | [2] -19.9% | [3] 0.1% | [4] -16.1% | [5] -24.9% | [6] -4.45%

COC(=O)C(/C(=N/N)C(=O)Nc1cc(Cl)ccc1Cl)c1nc2ccc([N+](=O)[O-])cc2[nH]c1=O (stereo not drawn)
inactive: [1] -10.6% | [2] -13.3% | [3] 7.3% | [4] 10.5% | [5] 13.9% | [6] 15.6%

COC(=O)/C(N=Nc1cccc(C)c1)=C(\C)O
inactive: [1] 8.65% | [2] 5.65% | [3] 5.3% | [4] 19.9% | [5] 9.8% | [6] -2.7%

NC(=O)C(Cc1ccccc1)NC(=O)C1CCCN1 (stereo not drawn)
inactive: [1] 4.2% | [2] 1.35% | [3] 2.5% | [4] -33.9% | [5] -6.1% | [6] 24.6%

O=c1cc(-c2ccccc2)c2cc3c(=O)ccoc3cc2o1
inactive: [1] 12.8% | [2] 27.1% | [3] 12% | [4] 14.9% | [5] -1.55% | [6] 0.95%

CC(=O)N1CC(C)(C)c2c(C)c(O)c(C)c(C)c21
inactive: [1] -16.1% | [2] -22.3% | [3] -15.4% | [4] 17.1% | [5] 8.45% | [6] 0.3%

COc1ccc(CN=CN/C(C#N)=C(\N)C#N)cc1OC
inactive: [1] -21.2% | [2] -49.8% | [3] -28.6% | [4] 6.55% | [5] 4.35% | [6] -23.6%

CCCCCCCCCCCNc1ncnc2[nH]ncc12
inactive: [1] -8.6% | [2] -16.5% | [3] 5.3% | [4] -0.7% | [5] -2.05% | [6] 9.8%

C[S+](C)N(c1ccccc1)C(C)(C)C
inactive: [1] -10.1% | [2] -8.2% | [3] -0.45% | [4] -17.4% | [5] -22.7% | [6] -6.1%

COc1cc(C(=O)CC(=O)Cc2ccc3ccccc3n2)cc(OC)c1OC
inactive: [1] 2.75% | [2] 1.3% | [3] 0.9% | [4] -15.7% | [5] 2.05% | [6] 38.2%

COc1ccc(N2C(=O)/C(=C/c3ccc(N(CCC#N)CCC#N)cc3C)N=C2c2cc([N+](=O)[O-])ccc2Cl)cc1
inactive: [1] -13.2% | [2] 0.95% | [3] 1.5% | [4] -5.55% | [5] -13.9% | [6] 1.85%

COc1cc(C(O)C(CO)Oc2c(OC)cc(C3OCC4C(c5cc(OC)c(O)c(OC)c5)OCC34)cc2OC)ccc1O (stereo not drawn)
inactive: [1] 20.1% | [2] 1.4% | [3] -2.05% | [4] 10% | [5] -6.7% | [6] 15.2%

Nc1c(Cl)cc2c(c1Br)C(=O)c1ccccc1C2=O
inactive: [1] 13.7% | [2] -3.5% | [3] 1.1% | [4] 23.4% | [5] 11.9% | [6] 19.5%

O=[N+]([O-])c1cccc(-c2csc(NNC3=NC/C(=C/c4ccc5c(c4)OCO5)S3)n2)c1
inactive: [1] 33.5% | [2] -7.9% | [3] 33% | [4] -33.5% | [5] 23.6% | [6] 22.1%

CCCCCCCCOC(=O)CO
inactive: [1] 23.8% | [2] -30.1% | [3] 17.8% | [4] 5.35% | [5] 3.1% | [6] 12.3%

N#CCCNCCC[Si]12OCCN(CCO1)CCO2
inactive: [1] 6.5% | [2] 1.35% | [3] 10.5% | [4] 56.9% | [5] 7.15% | [6] 2.4%

COC(=O)C1c2ccccc2CC(=O)N1NC(=O)c1ccccc1 (stereo not drawn)
inactive: [1] -7.7% | [2] -2.95% | [3] -17.1% | [4] 4.5% | [5] 3.65% | [6] 16.6%
